Assay outcomes: PubChem BioAssay, National Center for Advancing Translational Sciences (NCATS)
Most compounds without a hit are left out; they make up all but 5.2% or so of the library.
FBPA coupling cs: inhibits coupling enzyme system, counter-screen for aldolase hits; coupling enzyme system counterscreen, AmpLite Red fluorescence; 290,000 compounds, 0.67% hits; activity change, negative = inhibition, % at 58.2 µM, hits read low; AID 2472; in the data active = activity change below about -30%
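Final compound at 57.5 uM, incubated 10 min at RT with coupling enzyme reagent (glyceraldehyde-3-phosphate), then 20 min with substrate and AmpLite Red detection. Fluorescence read at 525/598 nm; tests interference with the coupling assay, not aldolase inhibition.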
Tau fibril FP: blocks human tau fibril formation measured by polarization. 280,000 compounds, 0.39% hits. P10636. K18 P301L tau heparin fibrillization, Alexa594 FP, 6 h. Potency, µM (highest dose often 57.7 µM), hits mostly inhibitors; also: nearly all actives have a fitted effect of over 55% in size
Target sequence (P10636 561-689 P618L limits assumed): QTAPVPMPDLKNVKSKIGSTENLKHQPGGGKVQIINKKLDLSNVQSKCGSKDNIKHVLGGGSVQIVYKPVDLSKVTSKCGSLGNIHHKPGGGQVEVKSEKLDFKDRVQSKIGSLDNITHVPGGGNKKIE
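Recombinant K18 P301L […], labeled with Alexa 594 at 0.24 uM over 15 uM unlabeled; heparin inducer 20 uM final; 37 C, 6 hr; FP endpoint.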
Tau ThT inhib: inhibitors of human tau fibril formation, thioflavin T binding; P10636; recombinant tau K18 P301L, heparin-induced fibrillization, ThT fluorescence; Potency, µM (highest dose often 57.4 µM), most hits filed as inhibitors; 270,000 compounds, 2.1% hits; AID 1460; also: nearly all actives have a fitted effect of over 55% in size
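In this qHTS, human K18 P301L tau is incubated with compound and heparin for 6 hr at 37 C, and Thioflavin T fluorescence then reports fibril load.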
Tau fluor counter: counter-screen for tau fibril formation inhibitors | tau K18 P301L Alexa594 fluorescence, heparin fibrillization | Potency, µM (top dose mostly 57.7 µM) | 280,000 compounds, 0.93% hits | AID 1463; also: nearly all actives have a fitted effect of over 55% in size
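Human tau K18 P301L (15 uM unlabeled, 0.24 uM Alexa 594-labeled) in 100 mM sodium acetate pH 7 with 20 uM heparin, 6 hr at 37 C. ThT 30 uM added, 1 hr ambient; Alexa 594 FP and total fluorescence read at 555/632 nm.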
Sfp inh: Sfp phosphopantetheinyl transferase inhibition; 310,000 compounds, 3.5% hits; Potency, µM, hits mostly inhibitors; Biochemical Sfp PPTase activity, qHTS; Q9F4F7;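 also: the enzyme is Sfp with the accession as filed and its product quenches rhodamine fluorescence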
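After 15 min at room temperature with compound, 15 nM Sfp received 5 uM rhodamine-CoA plus 12.5 uM BHQ-2-ybbR (50 mM Hepes pH 7.6, 10 mM MgCl2). Rate came from the fluorescence difference over 30 min, ex 525/em 598 nm.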
Large screens that a line does not name were inactive; [ ] = dose if it differs, or a comment. Unless noted, calls follow the shape of the dose curve; as a rule, active = well fitted curve in the direction sought with a large enough effect; inconclusive = small, poorly fitted or top-dose-only effect, or another doubt; inactive = no such curve, though single readings can be large; an effect the other way counts as inactive or inconclusive.

COc1ccccc1/C=C/C=N\N1CCN(Cc2ccccc2Cl)CC1	Tau ThT inhib inconclusive, Tau fluor counter inconclusive, Sfp inh 22µM
Cc1nn(-c2ccccc2)cc1C(c1c(N)[nH]c(=S)[nH]c1=O)c1c(N)[nH]c(=S)[nH]c1=O	Tau ThT inhib inconclusive, Tau fluor counter inconclusive, Sfp inh 22µM
O=C(O)c1cc(-c2cccs2)nn1-c1cccc(Cl)c1	Sfp inh 89µM
CCCCCS(=O)(=O)CCCCCCCCCCn1c(-c2ccc(O)cc2)c(C)c2cc(O)ccc21	Tau fibril FP inconclusive, Tau ThT inhib inconclusive, Tau fluor counter 7.9µM[quencher]
COc1ccc(-c2oc(NC(=O)CSc3ncn[nH]3)c(C#N)c2-c2ccc(OC)cc2)cc1	Tau ThT inhib inconclusive, Tau fluor counter 14µM[quencher]
Cc1cc(NC(=O)CSc2ncc(C(=O)Nc3ccccc3)c(=O)n2C)no1	none (no result: FBPA coupling cs, Sfp inh)
COc1ccccc1-c1nccc(NCc2ccccc2)n1	none (no result: Tau fibril FP, Tau ThT inhib, Tau fluor counter)
CC(=Nc1ccc(Br)cc1)c1sc2ccccc2c1O	Tau ThT inhib inconclusive, Tau fluor counter inconclusive, Sfp inh 32µM
CCN1CCc2nc3sc(C(=O)Nc4cccc(Cl)c4C)c(N)c3cc2C1	Tau ThT inhib 10µM, Tau fluor counter inconclusive (no result: FBPA coupling cs, Sfp inh)
C[C@@H](NC(=O)/C(C#N)=C/c1ccc(O)c(O)c1)c1ccccc1	Tau ThT inhib inconclusive, Tau fluor counter inconclusive
S=c1nc(-c2ccccc2)n(Cc2ccco2)c2c1CCCC2	Tau ThT inhib inconclusive
CCOC(=O)c1cccc(NC(=O)c2cc3ccccn3n2)c1	Tau ThT inhib inconclusive (no result: FBPA coupling cs, Sfp inh)
COc1ccccc1CN(Cc1cc2cc3c(cc2[nH]c1=O)OCCO3)Cc1nnnn1Cc1ccco1	Sfp inh 13µM
COC(=O)CCN(Cc1ccco1)S(=O)(=O)c1ccc(F)cc1Br	none (no result: Tau fibril FP, Tau ThT inhib, Tau fluor counter)
Cc1c(Cl)cccc1NC(=O)Nc1ccc2snnc2c1	Tau fibril FP 17.8µM, Tau ThT inhib inconclusive, Tau fluor counter 10µM[quencher] (no result: FBPA coupling cs, Sfp inh)
COc1ccc(CCNc2nc(-c3sc(C)nc3C)cs2)cc1OC	Tau ThT inhib inconclusive, Tau fluor counter inconclusive, Sfp inh 45µM
Cc1ccc(N2NC(=O)/C(=C/c3ccc(-c4ccc(Cl)c(C(=O)O)c4)o3)C2=O)cc1C	Tau ThT inhib inconclusive
CC(=O)OC[C@@H]1O[C@H](C/C=N\O[C@@H](C)CN2CCCCc3nc(C)c(C)cc32)C=C[C@@H]1OC(C)=O	none
O=C(O)c1ccc(/C=N\Nc2ccc(S(=O)(=O)N3CCOCC3)cc2[N+](=O)[O-])cc1	Tau ThT inhib inconclusive
CCOc1ccc2[nH]c(=O)c(CN(Cc3ccco3)C(=O)c3ccc(Br)cc3)cc2c1	Tau ThT inhib inconclusive, Sfp inh 40µM
Cc1cc[n+](C2=C([O-])c3ccccc3C(=O)/C2=N\S(=O)(=O)c2cccs2)cc1C	FBPA coupling cs -63, Tau ThT inhib inconclusive
Cc1cccc(Cn2c(CN3CCC(C(=O)NCCc4ccccc4)CC3)cc3ccccc32)c1	none (no result: FBPA coupling cs, Sfp inh)
COc1cccc(C(=O)N2CCc3cc(OC)c(OC)cc3C2COc2ccc3c(C)cc(=O)oc3c2)c1 (stereo not drawn)	none (no result: FBPA coupling cs, Sfp inh)
CC(=O)Nc1ccc(C(=O)N(C)C(C(=O)Nc2ccc(C)cc2)c2ccccn2)cc1 (stereo not drawn)	none
O=C(CC1N=C2c3ccccc3N=C(SCc3cccc(Cl)c3)N2C1=O)NC1CCCCC1 (stereo not drawn)	none (no result: FBPA coupling cs, Sfp inh)
COc1ccc(-n2c(Cc3cccn3C)nnc2SCC(=O)NC2CCCCC2)cc1	none
O=S(=O)(c1ccc(F)cc1)N1CCN(CC(O)COc2ccccc2F)CC1 (stereo not drawn)	Sfp inh 56µM (no result: Tau fibril FP, Tau ThT inhib, Tau fluor counter)
O=C(O)CSc1c2c(nc3cc(C(=O)N4CCOCC4)ccc13)CCCC2	Sfp inh 50.1µM
CCCN(CCC)S(=O)(=O)c1ccc(C(=O)N2CCn3c4c(c5cc(C)ccc53)CCCC42)cc1 (stereo not drawn)	none (no result: FBPA coupling cs, Sfp inh)
CCOC(=O)c1c(-c2ccc(C)o2)csc1NC(=S)NC(=O)c1ccccc1Br	Tau ThT inhib inconclusive, Sfp inh 3.5µM
Fc1ccccc1NC(=S)Nc1cccnc1	none
O=c1c2ccccc2nc2ccc(NCc3ccco3)nn12	Tau fibril FP 22µM, Tau ThT inhib 18µM, Sfp inh 40µM
CC(=O)Nc1sc(/C(C#N)=C/c2ccc(Cl)c(Cl)c2)nc1-c1ccc(C)cc1	FBPA coupling cs -44, Tau ThT inhib inconclusive, Sfp inh 16µM
CCn1c2ccccc2c2cc(NC(=O)Cc3ccc(S(=O)(=O)N4CCOCC4)s3)ccc21	Tau ThT inhib inconclusive, Tau fluor counter 7.9µM[quencher]
CCc1ccc(NC(=O)c2ccc3c(c2)C(=O)N(Cc2ccco2)C3=O)cc1	Tau ThT inhib inconclusive, Sfp inh 39.8µM
Cc1ccc(C(=O)Nc2ccc3c(c2)N(C)C(=O)c2ccccc2S3)cc1	Tau fibril FP inconclusive, Tau fluor counter inconclusive (no result: FBPA coupling cs, Sfp inh)
S=C(Nc1ccc2nc(-c3ccccn3)c(-c3ccccn3)nc2c1)N1CCCCCC1	Tau ThT inhib inconclusive, Sfp inh 39.8µM
FC(F)Sc1ccc(NC(=S)NCC2CCCCC2)cc1	Tau fibril FP inconclusive, Tau fluor counter 14µM[quencher]
CCCC(=Nc1ccccc1)C1=C(O)C(C(=O)OC)C(C)(C)CC1=O (stereo not drawn)	none
Nc1ccc(Nc2nc(-c3cc4ccccc4oc3=O)cs2)cc1	Tau ThT inhib inconclusive, Tau fluor counter 8.91µM[quencher]
O=C1OC(c2ccc(Cl)cc2)=C/C1=C/c1cccnc1	none (no result: Tau fibril FP, Tau ThT inhib, Tau fluor counter)
